{"source": "PubChem BioAssay (NCI)", "note": "This is part of a sample that, as a whole, favours compounds with a hit. Of some 83,000 tested, about 20% had one in any assay.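 A percent growth of 40 corresponds to 60% growth inhibition; 0 means no net growth; -100 means all cells died. Active threshold: below 10.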 Values without a mark were called inactive. Active and inactive are the calls of the source."}
{"system": "MDA-MB-468 breast", "experiment": "NCI-60 one-dose screen, 48 h (100 = growth as untreated, 0 = no growth, -100 = all killed)", "conditions": "10 µM unless noted"}
{"smiles": "O=C(CSc1nc2ccccc2c(=O)n1-c1ccccc1)Nc1ccc(C(=O)/C=C/c2ccc(Cl)cc2)cc1", "growth": "121%"}
{"smiles": "C#C[C@H](O)/C=C/CCCCCCC#C[C@H](O)CC[C@@H](O)C#CCCCCCC/C=C/[C@@H](O)C#C", "growth": "97.6%"}
{"smiles": "CN1c2ccccc2Sc2cc(C=C(C#N)C#N)ccc21", "growth": "-24.4% (active)"}
{"smiles": "NC(CC(=O)O)C(=O)OCc1ccccc1", "note": "(stereo not given)", "growth": "89.4%"}
{"smiles": "CC1(C)Nc2cccc3c(N=Nc4ccc(N=Nc5ccccc5)c5ccccc45)ccc(c23)N1", "growth": "95.9%"}
{"smiles": "N#Cc1c(-c2ccc(Cl)cc2)c(C#N)c2c(C#N)c(N)nn2c1N", "growth": "80.1%"}
{"smiles": "Cc1ccc(C2CC(c3ccc(Nc4nc(NCCO)nc(Nc5ccc(Cl)cc5)n4)cc3)=Nc3c(N)nc(N)nc3N2)cc1", "note": "(stereo not given)", "growth": "-80% (active)"}
{"smiles": "C[n+]1c(-c2ccccc2)c2cc(N)ccc2c2ccccc21", "growth": "-15.4% (active)"}
{"smiles": "S=C1NC2(c3ccccc3)CCC(=S)N2c2ccccc21", "note": "(stereo not given)", "growth": "112%"}
{"smiles": "Cc1ccc2nc3ccccc3c(NCc3ccc(Cl)cc3)c2c1", "growth": "-21.7% (active)"}
{"smiles": "O=S(=O)(NCCCNc1nccc(-c2c(-c3cccc(F)c3)nc3sccn23)n1)c1cccc2ccccc12", "growth": "59.3%"}
{"smiles": "O=C(O)CCCC(=O)O", "growth": "94.9%"}
{"smiles": "COc1ccc(C(O)c2cc3c(N)c(C(=O)Nc4cccc(Cl)c4C)sc3nc2C)cc1", "note": "(stereo not given)", "growth": "8.74% (active)"}
{"smiles": "COc1ccc(O)c(N=Nc2nccs2)c1", "growth": "17.5%"}
{"smiles": "COC(=O)c1ccc(CSc2nnc(-c3c(C)nc4ccc(C)cn34)o2)cc1", "growth": "93.2%"}
